Among all 360,000 compounds or so, about 6,200 (1.7%) were called active. Only a selection was taken, and actives are over-represented in it overall. A number with no mark means an inactive call.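 The calls were made as follows: active = inhibition of at least 50% at 20 µM; inactive = the rest.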
Assay: Peg3 promoter-driven luciferase inhibitors, primary screen, cell-based, HeLa, luciferase luminescence (AID 588405)
Conditions: HeLa PEG-Prom luciferase reporter, overnight, at 20 µM, hits give high values

Row | SMILES | inhibition
1 | COc1ccc(C2=NN(C(=O)CCC(=O)O)C(c3cccs3)C2)cc1OC (centres undefined) | 9.5%
2 | O=C(Nc1cccnc1)c1ccc(Cl)cc1[N+](=O)[O-] | -0.43%
3 | NC(=O)c1nsc(C(=O)N(CC(=O)NCc2ccc(F)cc2)Cc2ccco2)c1N | 17.3%
4 | CN(C)CCCOc1ccc(-c2ccc3nccn3c2)cn1 | -2.16%
5 | CCCCn1c(N)c(N2CCOCC2)c(=O)n(CC(=O)NCCc2ccccc2)c1=O | 2.61%
6 | Oc1ccc2ccccc2c1N=Nc1nccs1 | 97.5% (active)
7 | CCOc1ccc2[nH]c(=S)sc2c1 | -57%
8 | Cc1ccc(-c2cnc(C(O)c3cc(Cl)cc(Cl)c3)[nH]2)cc1 (centres undefined) | 37.2%
9 | O=C(NCC1CCN(Cc2ccccc2Cl)CC1)Nc1cccc(Cl)c1 | 27.8%
10 | O=C(Nc1cccc2cccnc12)c1ccc2sc([C@H]3C[C@H](O)[C@@H](CO)O3)nc2c1 | -70.4%
11 | C=CCC1(C#N)C(=S)NC(C)=C(C(=O)OCC)C1c1ccccc1 (centres undefined) | 3.78%
12 | CC(=O)Nc1ccc(-c2csc(NC(=O)Nc3ccccc3)n2)cc1 | 102% (active)
13 | CN1OC[C@@H]2CN(C(=O)c3cccc4ccccc34)[C@H](c3ccc(N4CCCCC4)cc3)C[C@@H]21 | 1%
14 | CC(O)(c1cccc(F)c1)c1nc(-c2ccc3c(c2)OCO3)cs1 (centres undefined) | -65.7%
15 | CC1(C(=O)NS(=O)(=O)c2ccccc2Cl)CCN1C(=O)c1cccc(F)c1 (centres undefined) | -6.7%
16 | CCc1ccc2c(c1)NC(=O)C2(C)Cc1ccc(OC(F)(F)F)cc1 (centres undefined) | 32.7%
17 | Cc1ccc(S(=O)(=O)CCC(=O)OCC(=O)N(C)Cc2ccccc2)cc1 | -2.43%
18 | CC(C)Cc1nnc(NC(=O)CCC(=O)Nc2ccc3cn[nH]c3c2)s1 | 19.8%
19 | CCN(C(=O)COc1ccc(C(=O)c2ccccc2)cc1)c1ccccc1 | 2.39%
20 | Cc1c(NC(=O)CSc2cccc3cccnc23)c(=O)n(-c2ccccc2)n1C | 23.3%
21 | COCCNc1ncnc2c1ncn2[C@H]1CN(Cc2ccc(OC)cc2)C[C@@H](CO)O1 | -12.7%

Row | SMILES | inhibition
22 | COc1ccc(N(C)C(=O)CCS(=O)(=O)c2cccc3nsnc23)cc1 | -4.4%
23 | O=C(NN=Cc1ccc2c(c1)CCC2)c1ccccc1O | -215%
24 | COc1cc(C(=O)NNC(=O)c2ccc(S(=O)(=O)N3CCCCC3)cc2)cc(OC)c1OC | 3.84%
25 | C/C(=N\NC(=O)Cc1ccccc1[N+](=O)[O-])c1cccnc1 | 17.7%
26 | Cc1ccc(C)c(NC(CC(=O)c2ccccc2)C(=O)OCC(=O)c2cccs2)c1 (centres undefined) | -74.6%
27 | C[C@@H]1CN([C@@H](C)CO)C(=O)CCCn2cc(nn2)CO[C@H]1CN(C)S(=O)(=O)c1ccc(-n2cccn2)cc1 | -0.13%
28 | COc1ccc(S(=O)(=O)NC(=O)C2(C)CCN2C(=O)c2ccccc2CCc2ccccc2)cc1 (centres undefined) | -1.34%
29 | NC(c1ccccc1)c1csc(NC(=O)Nc2cccc(C(F)(F)F)c2)n1 (centres undefined) | 113% (active)
30 | COc1ccc(CN(Cc2ccc(OC)cc2)C(=O)c2cccs2)cc1 | 0.72%
31 | Cc1nnc(N/N=C/c2ccccn2)[nH]c1=O | 62% (active)
32 | Cc1ccc(SCC(=O)N2CCN(c3ccc(F)cc3)CC2)cc1 | 8.76%
33 | COc1ccc(S(=O)(=O)N2CCCCCC2)cc1C(=O)N(C)Cc1cccc(OC)c1OC | 5.19%
34 | O=C(Nc1nnc([C@H]2C[C@H](O)[C@@H](CO)O2)s1)c1cccc(Cl)c1 | -8.3%
35 | COc1cc(Cl)c(C)cc1NC(=O)CSc1nnc(-c2ccco2)n1CC(C)C | 12.4%
36 | Cc1cccc(NC(=O)CSC(N)=O)c1C | 1.28%
37 | CC(=O)C1=CCC(c2ccccc2)N(S(=O)(=O)c2ccc(C)cc2)C1 (centres undefined) | 7.17%
38 | COc1ccccc1C(=O)COC(=O)COc1ccc(C#N)cc1 | 10.1%
39 | Nc1ncnc2c1ncn2[C@@H]1O[C@H](C(=O)N2CCSC2)[C@@H](O)[C@H]1O | -1.06%
40 | CC(C)C1CC2=C(C(=O)OC(C)(C)O2)C(c2ccc(F)cc2)O1 (centres undefined) | 4.49%
41 | CC1(C(=O)Nc2cccc3c2CCCC3)CCN1C(=O)C1(c2ccccc2)CC1 (centres undefined) | 11.5%
42 | CC1(C(=O)NCc2ccc3c(c2)OCO3)CCN1CCc1ccccc1 (centres undefined) | -5.32%

Row | SMILES | inhibition
43 | CCn1c(CC(=O)Nc2ccc(C)cc2)nnc1SCC(=O)Nc1nc(C)cs1 | -10.4%
44 | Cc1ccc(NC(=S)NC(NC(=O)Cc2cccc3ccccc23)C(Cl)(Cl)Cl)cc1 (centres undefined) | 105% (active)
45 | CC1(C(=O)NS(=O)(=O)c2ccc(C#N)cc2)CCN1C(=O)CC1CCCC1 (centres undefined) | 11.7%
46 | CN(Cc1ccc(C(F)(F)F)cc1)C(=O)[C@H]1O[C@@H](n2cnc3c(N)ncnc32)[C@H](O)[C@@H]1O | 6.54%
47 | Cc1ccc(S(=O)(=O)N2CC[C@H]3[C@@H](C2)C(=O)C[C@@H](c2ccccc2)N3S(=O)(=O)c2ccc(C)cc2)cc1 | -19.4%
48 | CC1(C)CCSC(/C=C/c2ccccc2)=N1 | 106% (active)
49 | CC1(C(=O)Nc2ccccc2Br)CCN1C(=O)CC1CC1 (centres undefined) | 3.67%
50 | CCN(CC)C(=O)C1=C(C)N(Cc2ccc(F)cc2)C(=O)C(CC(=O)NC2CCCC2)C1 (centres undefined) | 11%
51 | CC1(Oc2ccccc2-c2ccno2)CCN(Cc2ccc(-c3ccccc3)o2)C1 (centres undefined) | 0.4%
52 | O=[N+]([O-])c1ccccc1/C=C/CN1CCC(O)CC1 | 10.2%
53 | Cc1nnsc1S(=O)(=O)Cc1ccccc1Cl | 14.5%
54 | O=S1(=O)C[C@@H](N2CCN(CCO)CC2)[C@H](COCc2ccccc2)N1 | -0.57%
55 | Cc1cc2nc(-c3ccco3)c(Cc3cccc(F)c3)n2c(C)c1Br | -26.2%
56 | CNC(=O)C1CC(=O)N(c2ccc(OCC(=O)Nc3ccccc3C)cc2)C1 (centres undefined) | -61.3%
57 | CC(C)(C)c1cc(C(=O)N/N=C/c2ccc([N+](=O)[O-])s2)n[nH]1 | 50.6% (active)
58 | CCOC(=O)c1ccc(NC(=O)c2nc[nH]c2C(=O)NCc2ccccc2)cc1 | 32.4%
59 | C#Cc1cc(N2CCN(C(=O)c3ccoc3)CC2)n2nc(-c3cccc(Cl)c3)cc2n1 | 79.3% (active)
60 | CC(C)[C@@H]1NC(=O)c2cc([N+](=O)[O-])cc(I)c2NCCC[C@@H](C(=O)NC(CC(=O)O)C(N)=O)NC(=O)[C@H](CO)NC1=O (some centres undefined) | 95.8% (active)
61 | c1cc(-c2ccc3[nH]ccc3c2)n2ccnc2c1 | -57.5%
62 | Cc1ccc(NS(=O)(=O)c2cc3c(cc2Br)NC(=O)CO3)cc1C | 24.2%
63 | Cc1nc(Nc2ccc3c(c2)OCCO3)c2nnn(Cc3ccccc3Cl)c2n1 | 54.7% (active)

Row | SMILES | inhibition
64 | N#C/C(=C(/O)COC(=O)COc1ccc(Cl)cc1)c1nc2ccccc2[nH]1 | 71.2% (active)
65 | CN(C)S(=O)(=O)N1CCN(c2ccc([N+](=O)[O-])cc2)CC1 | 14.5%
66 | CC1(Oc2ccc(Cl)cc2)CCN(Cc2csc3ccccc23)C1 (centres undefined) | -17.9%
67 | O=C(Nc1cccc2ccccc12)c1[nH]c(-c2ccccc2)c2c1C(=O)N(C1CC1)C2=O | 52.8% (active)
68 | CC(C)c1ccc(CC(=O)N2CCC2(C)C(=O)NS(=O)(=O)c2ccc(C(C)(C)C)cc2)cc1 (centres undefined) | 11.3%
69 | c1c2c(cc3sc(N4CCCCC4)nc13)OCCO2 | 80.5% (active)
70 | Clc1ccccc1Nc1nc(NCc2cccs2)nc2ccsc12 | 7.17%
71 | O=C1CCC/C=C/C[C@@H](CC(=O)N(CCO)Cc2ccccc2)C(=O)NC[C@H](c2ccccc2)O1 | -18.6%
72 | CC(NCC(=O)Nc1ccccc1C(=O)NC1CC1)c1ccccc1Cl (centres undefined) | 6.43%
73 | O=C1/C(=C\c2ccc([N+](=O)[O-])cc2)CS(=O)(=O)C/C1=C/c1ccc([N+](=O)[O-])cc1 | 100% (active)
74 | COc1ccc(CC(N)c2csc(NC(=O)NC(c3ccccc3)c3ccccc3)n2)cc1 (centres undefined) | 96.6% (active)
75 | O=C(CN1CCCCCC1)NCCN1C(=O)S/C(=C\c2ccccc2Cl)C1=O | 3.28%
76 | O=C(Nc1cccc([N+](=O)[O-])c1)N1CCc2ccccc2C1 | -236%
77 | CCc1ccc(/C=N/NC(=O)c2ccc(OC3CCCC3)cc2)s1 | 14.5%
78 | CC(C)(C)OC(=O)C[C@@H]1C/C=C\C[C@@H](CC(=O)N[C@H](CO)Cc2ccccc2)C(=O)NC[C@@H](c2ccccc2)OC1=O | -6.65%
79 | COc1ccc(Cl)cc1N(CC(=O)N/N=C/c1ccc(OCC(N)=O)cc1)S(C)(=O)=O | -7.79%
80 | Cc1cccc(NC(=O)Cn2cc(C(=O)c3ccco3)c3ccccc32)c1 | 8.59%
81 | O=C(COc1ccc2ccccc2c1)N1CCN(C(=O)c2cccs2)CC1 | 3.04%
82 | CCCC(=O)N1CCC1(C)C(=O)Nc1ccc(-n2cncn2)cc1 (centres undefined) | 5.62%
83 | CCCCN(C=O)c1c(CC)nc2c(OCCC3CCCCC3)cccn12 | 18.3%
84 | COc1ccc(Nc2ncnc3ccc(Br)cc23)c(OC)c1 | 88.1% (active)

— PubChem BioAssay AID588405 (Sanford-Burnham Center for Chemical Genomics, 2011)
